Source: publication PMC4336329 (PLoS ONE, 2015)
Hit rate of the full screen: of about 310,000 compounds, about 14,000 (4.5%) showed an effect of 50% or more. The effect is printed as a negative number. What follows is part of a selection rich in strong results, with near analogues and random picks from the rest.

What follows are molecules tested against human ether-à-go-go-related gene (hERG) potassium channel (human, UniProt Q12809) (assay: primary screen, population patch clamp on CHO cells stably expressing hERG; higher = less effect of the substance).
Sequence of human ether-à-go-go-related gene (hERG) potassium channel (Q12809 whole entry, looked up): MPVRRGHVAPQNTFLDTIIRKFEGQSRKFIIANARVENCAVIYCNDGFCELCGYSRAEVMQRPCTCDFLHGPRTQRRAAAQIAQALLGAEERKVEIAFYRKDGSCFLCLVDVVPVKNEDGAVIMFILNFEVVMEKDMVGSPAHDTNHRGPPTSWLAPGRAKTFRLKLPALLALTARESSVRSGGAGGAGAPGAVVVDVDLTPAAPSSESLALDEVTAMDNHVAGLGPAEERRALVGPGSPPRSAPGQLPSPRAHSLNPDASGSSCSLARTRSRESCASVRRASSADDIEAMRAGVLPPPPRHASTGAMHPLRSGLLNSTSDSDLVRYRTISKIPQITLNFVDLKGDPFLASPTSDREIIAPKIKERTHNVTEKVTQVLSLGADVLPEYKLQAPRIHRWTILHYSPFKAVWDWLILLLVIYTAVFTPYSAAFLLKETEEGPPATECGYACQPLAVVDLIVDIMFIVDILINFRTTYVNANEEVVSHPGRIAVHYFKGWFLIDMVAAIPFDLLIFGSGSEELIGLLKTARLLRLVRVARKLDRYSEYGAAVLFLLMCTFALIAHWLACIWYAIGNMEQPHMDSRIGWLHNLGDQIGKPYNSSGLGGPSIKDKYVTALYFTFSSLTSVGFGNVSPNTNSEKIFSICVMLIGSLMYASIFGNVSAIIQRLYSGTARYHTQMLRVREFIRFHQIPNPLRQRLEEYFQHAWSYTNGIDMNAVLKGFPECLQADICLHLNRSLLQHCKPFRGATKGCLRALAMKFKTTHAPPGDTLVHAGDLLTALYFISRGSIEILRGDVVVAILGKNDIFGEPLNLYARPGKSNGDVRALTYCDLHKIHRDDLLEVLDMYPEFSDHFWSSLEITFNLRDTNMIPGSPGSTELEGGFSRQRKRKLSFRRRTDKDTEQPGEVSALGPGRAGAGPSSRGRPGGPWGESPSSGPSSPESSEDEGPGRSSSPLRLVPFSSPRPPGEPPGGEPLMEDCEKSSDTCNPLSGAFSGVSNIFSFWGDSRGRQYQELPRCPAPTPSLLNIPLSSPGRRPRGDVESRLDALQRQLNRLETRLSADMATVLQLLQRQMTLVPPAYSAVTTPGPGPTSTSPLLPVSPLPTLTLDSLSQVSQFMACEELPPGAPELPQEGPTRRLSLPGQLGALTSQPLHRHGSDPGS
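Further: peak tail current of the secondary pulse compared with the same well before compound.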

| SMILES | hERG current change (%, negative = inhibition) at 10uM [%] |
| --- | --- |
| Cc1c(-c2cccc(Cl)c2)nc2ccccc2c1C(=O)NC1CC1 | -60.6 |
| CC(C)C(=O)NC(=S)Nc1sc2c(c1C(N)=O)CCCC2 | 13.5 |
| Cc1nonc1CC(=O)N1CCCC(C(=O)c2ccc(Cl)cc2)C1 (centres unmarked) | -8.66 |
| Br.N=C1c2ccccc2CN1c1ccc(N2CCOCC2)c(S(=O)(=O)Nc2ccc(Cl)cc2)c1 | -81 |
| Cc1ccc(C)c(N2CC(O)(c3cccs3)[N+]3=C2CCCC3)c1.[Br-] (centres unmarked) | -23 |
| O=C(COc1ccc2ccc(=O)oc2c1)N1CCN(C(=O)C2COc3ccccc3O2)CC1 (centres unmarked) | -46.2 |
| O=C(Nc1ccc(OC(F)F)c(Cl)c1)c1cccc(OC(F)F)c1 | -61.7 |
| C/C(=C\c1ccco1)CN1CCC(N2CCC(C(=O)N3CCOCC3)CC2)CC1 | -78.9 |
| COc1ccc(NC(=S)N2CCC(N(C)CCN3CCOCC3)CC2)cc1Cl | -26.8 |
| O=C(C1=NN(c2ccccc2)C2C(=O)N(c3cccc(Cl)c3)C(=O)C12)c1ccccc1 (centres unmarked) | 1.55 |
| O=C(Nc1ccccc1F)C1CCCN(S(=O)(=O)c2ccccc2)C1 (centres unmarked) | -10.3 |
| CCn1c(SCC(=O)Nc2cccc(C)c2)nc2nc3c(cc2c1=O)COC(C)(C)C3 | -23.1 |
| COc1ccc(S(=O)(=O)Nc2c(NC3CCCCC3)c3ccccc3oc2=O)cc1 | -45.2 |
| O=C(Nc1ccccc1Cl)c1ccc(=O)[nH]n1 | 8.03 |
| Cc1cc(C)c(NC(=O)C2CCCN2CCOC(=O)c2ccccc2)c(C)c1.Cl (centres unmarked) | -26 |
| O=C(COc1ccccc1)N1CCN(CCN2C(=O)c3cccc4cccc(c34)C2=O)CC1 | -8.43 |
| CC(=O)Nc1ccc(SCCC2CCCCN2C)cc1 (centres unmarked) | 7.77 |
| Cl.O=C(CN1CCN(C(=O)c2cccs2)CC1)NC1CCCCC1 | -1.7 |
| COCCN(C(=O)CCC(=O)Nc1nccs1)C(C(=O)NC(C)(C)C)c1ccc(F)cc1 (centres unmarked) | -1.98 |
| Cc1cccc(NC(=O)Cc2c(F)cccc2Cl)n1 | 5.01 |
| COc1ccc(C)cc1S(=O)(=O)NC1CCCCC1C (centres unmarked) | 5.07 |
| COc1ccc(CSc2ccc(-c3nc4ccccn4c3NCc3ccccc3)cc2OC)cc1.O=C(O)C(F)(F)F | 8.68 |
| CCOc1ccc(NC(=O)CN2CCN(C3c4ccccc4-c4ccccc43)CC2)cc1 | -40.3 |

| SMILES | hERG current change (%, negative = inhibition) at 10uM [%] |
| --- | --- |
| CCOC(=O)N1CCN(C(=O)CN(Cc2ccc(Cl)cc2)S(C)(=O)=O)CC1 | -15.5 |
| Cc1ccccc1/C=N/NC(=O)Cc1ccc(Cl)cc1 | 17 |
| COc1cccc(CN2CCN(Cc3ccc4c(c3)OCCO4)CC2CCO)c1 (centres unmarked) | -7.1 |
| CCOCCCNS(=O)(=O)c1ccc(NC(=O)N2c3ccccc3Sc3ccccc32)cc1 | 3.13 |
| CC1(C)N([O-])C(c2ccccc2)=C[N+](=O)C1(C)C | 1.38 |
| CC1CCCN(C(=O)CCc2nnc(-c3ccc4c(c3)OCO4)o2)C1 (centres unmarked) | -4.43 |
| COCCOC(=O)C1=C(C)N=C2SCCC(=O)N2C1c1cccs1 (centres unmarked) | 13.8 |
| CCn1cc([C@@H]2C[C@H]3CN(Cc4cccc(Cl)c4)C(=O)[C@]34CCCN24)c(C)n1 | -41.7 |
| O=C(Nc1nc2ccccc2[nH]1)c1cccc(S(=O)(=O)N2CCOCC2)c1 | -8.91 |
| CC1(C)Cc2c(cnn2-c2cccc(F)c2)C(NC(=O)Cn2cccn2)C1 (centres unmarked) | -11.5 |
| CCOC(=O)N1CCC(NC(=O)c2cccs2)CC1 | 6.2 |
| O=C(/C=C/c1ccc(Cl)c([N+](=O)[O-])c1)Nc1cccnc1 | -17.3 |
| CCC(C)NC(=O)Cn1cc(S(=O)(=O)N2CCN(c3ccccc3F)CC2)c2ccccc2c1=O (centres unmarked) | -4.4 |
| Cc1ccc2sc(N3CCN(CCNC(=O)c4ccco4)CC3)nc2c1C.Cl | -58.2 |
| COc1cccc(-n2nc(C(=O)N3CC(C)CC(C)C3)c3ccccc3c2=O)c1 (centres unmarked) | 3.43 |
| CN(Cc1ccccc1NS(=O)(=O)c1ccc2ccccc2c1)C1CCCCC1.Cl | 7.73 |
| Nc1c(C(=O)NCC2CCCO2)c2nc3ccccc3nc2n1Cc1ccco1 (centres unmarked) | 10.5 |
| COc1cc(C(=O)NCCSc2ccc(Cl)cc2)cc(OC)c1OC | -3.08 |
| C/C(=N/NC(=O)CN1CCN(S(=O)(=O)c2ccc(Br)cc2)CC1)c1ccncc1 | -80.3 |
| Cc1ccc(CSc2nnc(-c3cccnc3)n2N)cc1 | 18 |
| COc1ccccc1N1CCN(CC(O)COc2ccc(C)cc2C)CC1.Cl (centres unmarked) | -73.1 |
| CCOC(=O)c1c(NC(=O)CSc2cccc[n+]2[O-])sc(C(=O)Nc2ccccc2)c1C | -30.1 |
| CCc1ccc(NC(=O)CNC(=O)[C@@H]2Cc3ccccc3CN2)cc1 | -19.9 |

| SMILES | hERG current change (%, negative = inhibition) at 10uM [%] |
| --- | --- |
| Cn1c(=O)n(Cc2ccccc2F)c2ccccc21 | -16.3 |
| O=C(NCCc1cn2ccccc2n1)c1cc(COc2c(F)cccc2F)on1 | -64.9 |
| CC/C=C/C(=O)N1CC2(CC(c3cccc(NC(=O)COc4ccc(Cl)cc4)c3)=NO2)C[C@H]1C(N)=O (some centres unmarked) | -64.7 |
| O=C(Nc1ccccc1)N(CCCN1CCOCC1)Cc1ccccc1F | -20.6 |
| Cc1cc(NC(=S)N(CCCN2CCN(C)CC2)Cc2ccco2)ccc1Cl | -68.2 |
| COc1cc(/C=C/c2cccc[n+]2C)ccc1OCC(=O)Nc1ccccc1C.[I-] | 8.13 |
| Cc1ccc(Cl)cc1NC(=O)CN1CCN(C(=O)C2CCCO2)CC1 (centres unmarked) | -29.8 |
| CC(C(=O)O/N=C(\N)c1cccnc1)c1ccc([N+](=O)[O-])cc1 (centres unmarked) | -56.8 |
| Cn1c(CN2CCOCC2)nc2cc(NC(=O)c3ccccc3Cl)ccc21 | -10.4 |
| COc1ccc(S(=O)(=O)N2CCCCCC2)cc1C(=O)N1CCN(c2ccccc2O)CC1 | -70.6 |
| CCOCCCNC(=O)c1ccc2c(c1)ncn2-c1ccccc1OC | -4.39 |
| CC(C)NC(=O)N1CCN(c2ccncc2S(=O)(=O)N2CCCCC2)CC1 | 5.19 |
| COc1ccccc1N1CCN(c2nc3ccccc3nc2C(C#N)C(=O)OC(C)C)CC1 (centres unmarked) | -12 |
| Cc1ccccc1-n1c(-c2ccco2)nc2ccccc2c1=O | 1.78 |
| O=C(NCCc1c[nH]c2ccccc12)/C(=C/c1cccnc1)NC(=O)c1cccs1 | -19.1 |
| CC(/C=N/NC(=O)CNc1n[nH]c(=O)[nH]c1=O)c1ccccc1 (centres unmarked) | 2.52 |
| CSc1ccccc1C(=O)NC1CCCN(c2ccc(C(F)(F)F)cn2)C1 (centres unmarked) | -4.58 |
| COc1cc(Cl)ccc1NC(=S)N(CCN(C)C)C(C)c1ccncc1 (centres unmarked) | -39.2 |
| O=C(Nc1sc2c(c1C(=O)O)CCCCC2)c1cccnc1 | 16.7 |
| CCN1CCN(C(c2cccs2)C(C)NC(=O)c2cccc(OC)c2)CC1 (centres unmarked) | -4.05 |
| C[C@]12CC[C@H]3[C@@H](CC[C@]4(O)C[C@@H](O)CC[C@]34C=O)[C@@]1(O)CC[C@@H]2C1=CC(=O)OC1 | 14 |
| CC(=O)C1=C(O)C(=O)N(c2ccc(O)cc2)C1c1ccc(Cl)cc1 (centres unmarked) | 17.4 |
| COc1cccc(NC(=O)CCS(=O)(=O)c2cccs2)c1 | 14 |

| SMILES | hERG current change (%, negative = inhibition) at 10uM [%] |
| --- | --- |
| c1ccc(Cn2c(CNc3nc4ccccc4n3CCN3CCOCC3)nc3ccccc32)cc1 | -84.3 |
| COCCCn1c(SCC(=O)Nc2ccc(C)cc2)nc2ccccc2c1=O | -2.1 |
| CC1CN(CC(=O)Nc2ccc(S(N)(=O)=O)cc2)CC(C)O1 (centres unmarked) | -52 |
| CCOC(=O)c1c(CN2CCCCC2)oc2ccc(O)cc12.Cl | -54.3 |
| CC(C)c1ccc(NC(=O)COC(=O)c2cc(=O)[nH]c3ccccc23)cc1 | -8.12 |
| CCS(=O)(=O)c1ccc(-c2cccc(NC(=O)COc3ccccc3)c2)nn1 | 6.57 |
| CN(C)CCN(C(=O)CN1C(=O)c2ccccc2C1=O)c1nc2cc3c(cc2s1)OCCO3.Cl | -53.8 |
| CN(Cc1cn(-c2ccccc2)nc1-c1ccc2c(c1)OCO2)Cc1nccn1C | -16.1 |
| CC1CCC2C(=O)N(c3ccc(NC4CCCCC4)c([N+](=O)[O-])c3)C(=O)C2C1 (centres unmarked) | 1.71 |
| O=C1OCCN1C(=O)[C@H]1[C@H](c2ccc(Cl)cc2)C(c2cccc(Cl)c2)=NN1c1ccccc1 | 14 |
| CSCC(=O)N1CCCC(CNC(=O)c2ccc(-c3ccccc3)cc2)C1 (centres unmarked) | -28.5 |
| C/C(=N\NC(=O)CNC(=O)c1cccs1)c1ccc(Cl)c(Cl)c1 | -2.25 |
| O=C(CSc1ccccc1)NCC1(N2CCOCC2)CCCCC1 | -19 |
| Cc1ccc(-n2nc(C)c3c(C)c(CCC(=O)NCCCOC(C)C)c(C)nc32)cc1 | -53.1 |
| Cl.O=C(O)CCN1CCOCC1 | 19.8 |
| CCC(C)(C)n1nnnc1C(c1cccs1)N1CCCCC1 (centres unmarked) | -19.4 |
| Cc1ccc(S(=O)(=O)N2CCN(C(=O)c3ccc([N+](=O)[O-])cc3)C2)cc1 | -60 |
| CCOC(=O)c1cc(C)n(S(=O)(=O)c2ccc(C)cc2)c1C | -2.18 |
| O=C1c2ccccc2C(=O)N1CCCn1ccnc1 | 17.1 |
| COc1ccc2nc(NC(=O)CCc3ccc(OC)c(OC)c3)sc2c1 | 26.2 |
